Most compounds without a hit are left out; they make up all but 4.7% or so of the library.
D1 antag – blocks dopamine activation of the human D1 receptor | P21728 | HEK293 TREx D1 cells, calcium flux, dopamine EC80; hits give low values | activity change, negative = inhibition, % at 10 µM | actives 3.2% (n = 360,000); in the data active = activity change below about -30%; also: % is scaled to controls: 0 for no effect and ±100 for the full control effect
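Allosteric or orthosteric antagonism assessed as attenuation of the calcium response to EC80 dopamine, added 180 s after compound, in induced HEK293 Trex D1 cells loaded with no-wash calcium dye.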
TRHR enhancer-1 – TRH receptor (human) allosteric enhancement | TRHR cells, fluo-8 calcium fluorescence, EC20 TRH enhancement | actives 0.66% (n = 360,000) | P34981 | enhancement, % at 2 µM; in the data active = enhancement above about 30%; also: 0% is about no effect
Target sequence (P34981 whole entry, looked up): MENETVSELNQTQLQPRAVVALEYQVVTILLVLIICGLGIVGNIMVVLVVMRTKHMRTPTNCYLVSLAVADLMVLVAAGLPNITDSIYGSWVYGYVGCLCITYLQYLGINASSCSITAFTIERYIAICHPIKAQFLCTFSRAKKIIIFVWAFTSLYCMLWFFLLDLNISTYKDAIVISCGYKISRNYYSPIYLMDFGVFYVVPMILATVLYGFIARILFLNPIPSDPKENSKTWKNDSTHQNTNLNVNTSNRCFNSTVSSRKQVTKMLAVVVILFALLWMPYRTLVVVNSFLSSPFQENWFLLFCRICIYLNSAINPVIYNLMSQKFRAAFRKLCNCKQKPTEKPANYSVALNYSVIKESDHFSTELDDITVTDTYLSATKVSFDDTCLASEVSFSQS
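Enhancer read-out: after compound pinning and an initial kinetic agonist-mode read, an EC20 of TRH (10 nM final) was injected and fluo-8 calcium signal (Ex 480/Em 530) followed at 1 s/cycle for 100 cycles in TRHR-expressing cells.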
D1 ag – agonists of human D1 dopamine receptor; P21728; HEK293 T-REx D1 cells, calcium flux, agonist mode; AID 504660; actives 1% (n = 360,000); activation, % at 2 µM; in the data active = activation above about 30%; also: 0% is about no effect
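Agonism was scored from calcium flux recorded over 180 s (1 read/s) after pintool compound addition, following a 10-cycle baseline. Cells were inducible force-coupled HEK293 TREx D1, plated overnight at 30 C and loaded with no-wash calcium dye.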
D1 PAM – enhances dopamine response at the human D1 receptor | P21728 | HEK293 TREx D1 cells, calcium flux, dopamine EC20 potentiation | potentiation, % at 10 µM | actives 0.036% (n = 360,000) | AID 504651; in the data active = potentiation above about 30%; also: 0% is about no effect
TRHR agonist-1 – activates the human TRH receptor; P34981; TRHR cells, calcium flux fluo-8, FDSS agonist mode; activation, % at 2 µM; actives 0.18% (n = 360,000); in the data active = activation above about 30%; also: 0% is about no effect
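Fluo-8-loaded TRHR cells; 10 s baseline, compound added, kinetic Ca2+ fluorescence read 1/s, agonist mode.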
TRHR enhancer-2 – confirmation of human TRH receptor allosteric enhancers | TRH receptor cell assay, enhancer confirmation qHTS | AID 493076 | 970 tested, under 10 active | shares compounds with TRHR enhancer-1 | activity change, negative = inhibition, % at 46.1 µM;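 also: compound effect scored on response to added TRH at EC20 of 10 nM; 0% is about no effect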
TRHR agonist-2 – confirmation of human TRH receptor agonists; shares compounds with TRHR enhancer-1; TRHR-expressing cells, agonist activation read-out; actives 8% (n = 970); AID 493078; Potency, µM (titrated, usually from 46.1 µM), without a hit: top-dose activation, usual class: activators; also: potency is read from the fitted curve at half-maximal effect; 0% is about no effect; nearly all actives have a fitted effect of over 75% in size
The depositor's hits bear a star; ? = inconclusive; nt = no result shown. Unless noted, calls follow the shape of the dose curve; as a rule, active = well fitted curve in the direction sought with a large enough effect; inconclusive = small, poorly fitted or top-dose-only effect, or another doubt; inactive = no such curve, though single readings can be large; an effect the other way counts as inactive or inconclusive.

SMILES	D1 antag	TRHR enhancer-1	D1 ag	D1 PAM	TRHR agonist-1	TRHR enhancer-2	TRHR agonist-2
COc1cccc(C(=O)NCCS(=O)(=O)N(C)C2CCCCC2)c1	-6	3	-1	-8	0	nt	nt
O=C(NCCCN=C1NS(=O)(=O)c2ccccc21)c1ccc(F)cc1	-2	58*	13	-3	1	2	5%
Cc1ccc(CSc2nnc(SCC(=O)N/N=C/C=C/c3ccccc3[N+](=O)[O-])s2)cc1	-10	7	3	3	1	nt	nt
O=C(OCn1nnc2ccccc2c1=O)c1ccco1	5	2	-1	7	0	nt	nt
Cc1nc2cc(O)ccc2n1C	8	61*	1	-4	2	-3	1%
CN(C)CCSc1nc(-c2ccccc2)nc2c1COC(C)(C)C2	nt	46*	2	-4	0	1	2%
CC1CCN(C(=O)c2cccc(NC(=O)c3nsc4ccccc34)c2)CC1	1	-4	3	4	0	nt	nt
CC1=C(C(=O)Nc2cccnc2)C(c2ccc(C)cc2)n2nc(SCc3ccccc3F)nc2N1 (stereo not drawn)	2	8	0	3	0	nt	nt
CC1=CC(C)(C)N(C(=O)CNC2CCCCC2)c2cc(C)ccc21	28	0	10	0	1	nt	nt
CCOC(=O)C1=C(C)OC(N)=C(C(=O)OCC)C1c1ccncc1 (stereo not drawn)	0	-9	0	0	0	nt	nt
Cc1cccc(N2C(=O)CN(Cc3ccccc3)C2=S)c1	-1	6	2	2	-1	nt	nt
Cc1ccc(CNC(=O)C(=O)NCC2OCCN2S(=O)(=O)c2ccc(C)cc2)cc1 (stereo not drawn)	-12	-5	2	1	2	nt	nt
CCCN1C(=O)/C(=C/c2ccc(N3CCOCC3)cc2)NC1=S	5	13	132*	-1	48*	?	16µM*
O=Cc1ccc(OC(=O)/C=C/c2ccccc2)cc1	-10	10	5	-13	0	nt	nt
CCOc1cc(/C=C/C(=O)Nc2ccc(C(=O)NCCN(CC)CC)cc2)ccc1OCC(C)C	-41*	42*	5	-11	0	2	1%
O=C(O)c1ccc(N/N=C/c2ccc(F)c(F)c2)cc1	6	47*	3	-5	0	-9	-1%
Cc1ccccc1OCC(=O)Nc1ccc(OCc2cc(=O)n3ccsc3n2)cc1	16	1	0	-4	0	nt	nt
CC(C(=O)Nc1ccc(OC(F)(F)F)cc1)N1Cc2ccccc2C1=O (stereo not drawn)	-8	0	-1	-1	1	nt	nt
CCc1nc(SC)[nH]c(=O)c1C	26	43*	1	-1	-1	-1	0%
O=C(Nc1nnc(SCc2ccc(F)cc2)s1)C1=COCCO1	-5	43*	0	-5	1	-2	2%
COc1cccc(NC(=S)N(Cc2ccccn2)Cc2ccccc2Cl)c1	-24	43*	3	-4	0	-5	2%
CCc1cc(=O)[nH]c(SCc2ccc(C)cc2)n1	22	54*	2	-5	0	-1	-1%
Cc1cc(C)c(C(=O)COC(=O)CCn2c(C)csc2=O)cc1C	-3	13	11	2	-1	nt	nt
COc1ccc(-c2nc3ccccc3nc2-c2ccccc2)cc1	4	9	3	-3	0	nt	nt
COc1ccc(C(=O)NC2CC3CCCC(C2)N3CC(C)C)cc1 (stereo not drawn)	5	2	4	-12	1	nt	nt
SMILES	D1 antag	TRHR enhancer-1	D1 ag	D1 PAM	TRHR agonist-1	TRHR enhancer-2	TRHR agonist-2
COc1ccc(/C=N/OCC(=O)NC(c2ccccc2)c2ccccc2)c(OC)c1	3	-1	15	-3	1	nt	nt
CCN(CC)c1ccc(/C=C2\SC(N)=NC2=O)cc1	8	27	60*	0	29	1	?
COCCNC(=S)N/N=C/c1ccc(-c2ccc([N+](=O)[O-])cc2)o1	-4	2	88*	2	34*	-8	10µM*
O=C(N=C1N=C2C=CC(Br)=CN2Cc2ccccc21)c1ccc([N+](=O)[O-])cc1[N+](=O)[O-]	4	-4	2	2	0	nt	nt
O=C1COc2ccc(S(=O)(=O)N3CCN(c4ccccc4)CC3)cc2N1	3	2	3	-6	0	nt	nt
C/C(=N\NC(=O)c1ccc(Cn2cc(Br)cn2)o1)c1ccc(NC(=O)c2ccoc2C)cc1	-43*	61*	1	-4	0	10	8%
O=C(Cn1nnc2ccccc21)C1CC1	7	47*	4	-5	0	-3	-1%
COc1ccccc1N(CC(=O)NCc1cccnc1)S(C)(=O)=O	20	48*	1	-1	0	8	1%
Cc1cccc(NC(=O)COc2ccc(Br)cc2/C=N/O)c1	3	43*	9	-6	-1	-7	2%
CC(C)c1nc2ccc(C(=O)Nc3ccccc3F)cc2o1	-1	4	1	0	0	nt	nt
CC(=O)Oc1ccc(-c2cccc(C(=O)NCCO)c2)cc1	11	43*	1	-4	0	-2	-1%
O=C(CCNC(=O)C1CCN(S(=O)(=O)c2ccccc2)CC1)NCc1ccccc1Cl	8	-2	1	-2	0	nt	nt
CCOc1ccc(Nc2nc(N3CCOCC3)nc(N3CCOCC3)n2)cc1	-15	50*	6	3	1	-5	2%
COc1ccccc1CNC(=O)c1ccc(OC(F)F)c(OC)c1	6	51*	1	-5	-1	-5	1%
O=C(c1cccs1)N1CCCc2cc(NS(=O)(=O)c3ccc(F)cc3)ccc21	-11	4	17	0	-1	nt	nt
COc1cccc(C(=O)NC(=NCCc2c[nH]c3ccc(OC)cc23)Nc2nc(C)cc(C)n2)c1	-10	-2	-1	-3	-3	nt	nt
CCCCCC1CC(=O)N(Cc2ccccc2)C(=O)N1 (stereo not drawn)	9	69*	1	-4	-1	-4	0%
Cc1ccccc1NC(=O)CN1CCOCC1	-2	56*	3	-3	0	14	0%
Cc1ccccc1OCC(O)CN1CCN(c2ccc(Cl)cc2)CC1 (stereo not drawn)	-26	51*	5	-12	1	4	0%
Clc1ccc(Cn2c(/C=C/c3ccco3)nc3ccccc32)cc1	-9	-3	3	-6	0	nt	nt
Cc1nn(-c2ccccc2)c(N2CCCC2)c1/C=N/NC(=O)c1ccccc1O	-6	83*	3	-3	0	-8	?
